We go through 4 molecules from PubChem BioAssay (EPA / NIEHS).

Activity calls are given as the source filed them. Rule for the calls: active = hit-call score of the fitted dose curve at least 0.9, where 1 is the maximum; inactive = score below 0.9.

Test [1] in a line: ATG_E_Box_CIS: Attagene CIS-FACTORIAL HepG2 Assay for human Enhancer Box (E-box) (AID 2282936). Conditions: HepG2 E-box cis-reporter transcription, actives raise or lower the signal. The procedure, abridged:
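DMSO served as negative control and baseline for bidirectional fitting. Human hepatoma HepG2 cells, transiently transfected with cis-reporter constructs, were dosed 24 h; reporter mRNA read by RT-PCR and capillary electrophoresis.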

Test [2] is described as follows: ATG_M_61_CIS: Attagene CIS-FACTORIAL HepG2 Assay for M61 Transcription Factor (Internal Marker) (AID 2282937). The conditions noted are these: HepG2 Attagene CIS-FACTORIAL M61 internal marker reporter; actives raise or lower the signal. Put shortly:
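Endogenous transcription factor activity in HepG2 is read through transiently transfected cis-element reporter units. After 24 h dosing, RNA undergoes reverse transcription, PCR and primer extension with 6-FAM before capillary electrophoresis; DMSO-referenced bidirectional fit.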

The nature of test [3]: ATG_EGR_CIS: Attagene CIS-FACTORIAL HepG2 Assay for human Early Growth Response 1 (EGR1) (AID 2282938). Conditions: HepG2 Attagene CIS-FACTORIAL EGR reporter mRNA; actives raise or lower the signal. The procedure, abridged:
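Activity is taken as induction or loss of reporter mRNA versus DMSO, fitted bidirectionally. Transcripts from cis-regulated reporter units in transiently transfected HepG2 were measured after 24 h by RT-PCR with capillary electrophoresis.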

Test [4] can be described thus: ATG_M_19_CIS: Attagene CIS-FACTORIAL HepG2 Assay for M19 Transcription Factor (Internal Marker) (AID 2282939). The conditions noted are these: HepG2 Attagene CIS-FACTORIAL M19 internal marker reporter; actives raise or lower the signal. Put shortly:
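Chemical-treated HepG2 (24 h) with MRTU constructs; reporter transcripts detected by fluorescent RT-PCR fragment analysis on capillary electrophoresis. Internal background marker, DMSO as baseline.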

Test [5] can be described thus: ATG_Ets_CIS: Attagene CIS-FACTORIAL HepG2 Assay for human Erythroblast Transformation Specific (ETS) (AID 2282941). The conditions noted are these: HepG2 ETS cis-reporter transcription, actives raise or lower the signal. Put shortly:
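Human HepG2 hepatoma cells were transiently transfected with promoter-driven reporter constructs and treated for 24 hours. Reporter transcripts were quantified by RT-PCR with fluorescent primer extension; bidirectional curve fitting used DMSO as reference.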

In test [6] the target is Hepatocyte nuclear factor 3-beta (Homo sapiens) (UniProt Q9Y261). The test is described as follows: ATG_FoxA2_CIS: Attagene CIS-FACTORIAL HepG2 Assay for human Forkhead box A2 (FOXA2) (AID 2282942). Conditions: HepG2 cis-reporter transcription factor activity, 24 h; actives raise or lower the signal. Put shortly:
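Reporter transcript induction is measured by fluorescence after capillary electrophoresis of RT-PCR products from HepG2 cells exposed 24 h. Cis-regulated reporter units report endogenous factor activity; curves fitted both directions against DMSO.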

Test [7] is described as follows: ATG_GATA_CIS: Attagene CIS-FACTORIAL HepG2 Assay for human GATA Binding Protein (AID 2282944). Conditions: HepG2 GATA cis-element reporter, Attagene multiplex mRNA; actives raise or lower the signal. The procedure, abridged:
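Transfected cis-reporter HepG2 cells were treated with chemicals for 24 hours. Total RNA was then converted to cDNA, amplified with reporter-specific primers and analysed by fluorescent capillary electrophoresis, using DMSO-treated wells as baseline.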

Test [8] can be described thus: ATG_GLI_CIS: Attagene CIS-FACTORIAL HepG2 Assay for human Zinc Finger Protein GLI1 (AID 2282945). Conditions: HepG2, Attagene cis-factorial reporter mRNA, GLI element; actives raise or lower the signal. Put shortly:
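Bidirectional curve fits relative to DMSO, using reporter mRNA levels from RT-PCR plus capillary electrophoresis. Cells were HepG2 transiently carrying cis-regulated reporter constructs, harvested 24 h after dosing.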

The target in test [9] is Bile acid receptor (Homo sapiens) (UniProt Q96RI1). Put plainly: ATG_IR1_CIS: Attagene CIS-FACTORIAL HepG2 Assay for human Nuclear Receptor Subfamily 1 Group H Member 4 (NR1H4), IR1 submotif (AID 2282946). Conditions: IR1 reporter transcription, actives raise or lower the signal. The procedure, abridged:
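Cells (human HepG2) carry transiently transfected cis-promoter reporter transcription units. Compounds are incubated 24 h, total RNA is reverse-transcribed and amplified, and labelled fragments are resolved by capillary electrophoresis. Curves use DMSO as baseline.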

Test [10] can be described thus: ATG_GRE_CIS: Attagene CIS-FACTORIAL HepG2 Assay for human Glucocorticoid Response Elements (GRE) (AID 2282947). Conditions: HepG2 GRE cis-reporter, Attagene multiplex mRNA; actives raise or lower the signal. Put shortly: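 Assay uses human hepatoma HepG2 cells transfected with cis-promoter reporter units, exposed 24 h. mRNA from reporters detected by RT-PCR plus capillary electrophoresis; DMSO serves as negative control and baseline.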

Test [11] is described as follows: ATG_ISRE_CIS: Attagene CIS-FACTORIAL HepG2 Assay for human Interferon Regulatory Factor 1 (IRF1) binding to an Interferon-Stimulated Response Element (ISRE) (AID 2282948). The conditions noted are these: HepG2 ISRE cis-reporter (Attagene), mRNA transcription readout; actives raise or lower the signal. Put shortly: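 Cell-based cis-reporter assay; HepG2; 24 h exposure; reporter mRNA by RT-PCR plus capillary electrophoresis fluorescence; activity in either direction scored relative to DMSO.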

A short description of test [12]: ATG_M_32_CIS: Attagene CIS-FACTORIAL HepG2 Assay for M32 Transcription Factor (Internal Marker) (AID 2282949).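 Note: background control marker of the multiplexed CIS panel rather than a real target.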 The conditions noted are these: HepG2 Attagene cis-factorial M32 reporter, mRNA; actives raise or lower the signal. Put shortly: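 Internal background marker read-out: RT-PCR/capillary electrophoresis fluorescence of reporter transcripts from transiently transfected HepG2 cells after 24 h chemical exposure. Activity fitted bidirectionally relative to DMSO negative control.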

Test [13] in a line: ATG_M_06_CIS: Attagene CIS-FACTORIAL HepG2 Assay for M06 Transcription Factor (Internal Marker) (AID 2282950). Conditions: HepG2 Attagene CIS-FACTORIAL M06 internal marker reporter; actives raise or lower the signal. Put shortly: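 Cells (HepG2, transiently carrying cis-driven reporter units) receive chemical for 24 h before RNA isolation. Reporter cDNA is PCR-amplified, FAM-labelled by primer extension, HpaI-digested and sized on a capillary analyser.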

The target of test [14] is Hepatocyte nuclear factor 6 (Homo sapiens) (UniProt Q9UBC0). Put plainly: ATG_HNF6_CIS: Attagene CIS-FACTORIAL HepG2 Assay for human Hepatocyte Nuclear Factor 6 (HNF6) (AID 2282952). The conditions noted are these: HepG2 Attagene cis-factorial HNF6 reporter transcription; actives raise or lower the signal. The procedure, abridged: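 Reporter mRNA induction or loss in HepG2 after 24 h exposure; transient cis-MRTU transfection; fragments quantified by capillary electrophoresis; bidirectional analysis, DMSO as negative control.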
Sequence of Hepatocyte nuclear factor 6 (Homo sapiens) (Q9UBC0 whole entry, looked up, the tested form may be a part): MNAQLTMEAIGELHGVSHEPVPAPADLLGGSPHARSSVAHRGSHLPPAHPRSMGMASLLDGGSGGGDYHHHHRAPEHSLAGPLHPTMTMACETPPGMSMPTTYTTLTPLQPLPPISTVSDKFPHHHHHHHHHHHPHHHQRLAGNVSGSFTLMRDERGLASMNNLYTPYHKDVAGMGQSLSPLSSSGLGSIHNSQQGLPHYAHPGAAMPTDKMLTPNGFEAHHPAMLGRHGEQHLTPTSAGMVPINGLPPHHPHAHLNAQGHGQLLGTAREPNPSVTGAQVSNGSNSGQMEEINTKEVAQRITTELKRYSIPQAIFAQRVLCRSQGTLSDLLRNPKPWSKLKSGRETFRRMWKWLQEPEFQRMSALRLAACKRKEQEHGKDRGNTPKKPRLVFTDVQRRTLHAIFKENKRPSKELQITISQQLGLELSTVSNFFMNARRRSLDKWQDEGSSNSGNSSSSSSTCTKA

The target of test [15] is Heat shock factor protein 1 (Homo sapiens) (UniProt Q00613). The test is described as follows: ATG_HSE_CIS: Attagene CIS-FACTORIAL HepG2 Assay for human Heat Shock Transcription Factor 1 (HSE) (AID 2282953). Conditions: HepG2 HSE cis-reporter, Attagene RNA transcription; actives raise or lower the signal. Put shortly:
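Liver-derived HepG2 cells carry transiently introduced multiple reporter units governed by cis promoters. Reporter RNA measured 24 h post-dose through reverse transcription, PCR amplification, fluorescent labelling and capillary electrophoresis, normalised to DMSO.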

A short description of test [16]: ATG_MRE_CIS: Attagene CIS-FACTORIAL HepG2 Assay for human Metal Responsive Element (MRE) (AID 2282954). Conditions: HepG2 MRE cis-reporter transcription, Attagene multiplex; actives raise or lower the signal. Put shortly:
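After a 24 h chemical exposure, transiently transfected HepG2 cells yield RNA whose reporter sequences are amplified, FAM-labelled and sized by capillary electrophoresis. Curves are fitted bidirectionally relative to DMSO.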

The nature of test [17]: ATG_PBREM_CIS: Attagene CIS-FACTORIAL HepG2 Assay for human Phenobarbital-responsive Enhancer Module (PBREM) (AID 2282955). The conditions noted are these: HepG2 PBREM cis-reporter, Attagene multiplexed transcription; actives raise or lower the signal. Put shortly:
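Cells were transfected with cis-element reporter units and treated for 24 h, after which RNA was extracted and reporter transcripts measured by RT-PCR and capillary electrophoresis.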

Test [18] can be described thus: ATG_FoxO_CIS: Attagene CIS-FACTORIAL HepG2 Assay for human Forkhead box O (FoxO) (AID 2282943). The conditions noted are these: HepG2 Attagene cis-reporter, FoxO element, mRNA; actives raise or lower the signal. Put shortly: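 HepG2, transient MRTU transfection (cis element, endogenous TFs). Dose 24 h. TriZol RNA → oligo(dT) RT → PCR → 6-FAM primer extension → HpaI cut → CE. Gain/loss vs DMSO.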

The target in test [19] is Hypoxia-inducible factor 1-alpha (Homo sapiens) (UniProt Q16665). The test is described as follows: ATG_HIF1a_CIS: Attagene CIS-FACTORIAL HepG2 Assay for human Hypoxia Inducible Factor 1 (HIF1A) (AID 2282951). The conditions noted are these: HepG2 Attagene cis-factorial HIF1a reporter transcription; actives raise or lower the signal. The procedure, abridged: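 Fluorescence intensity of capillary-separated, 6-FAM-labelled reporter amplicons gives mRNA induction in HepG2 cells carrying transfected cis-promoter reporter units; cells exposed 24 h, responses fitted up or down from DMSO.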
Sequence of Hypoxia-inducible factor 1-alpha (Homo sapiens) (Q16665 whole entry, looked up): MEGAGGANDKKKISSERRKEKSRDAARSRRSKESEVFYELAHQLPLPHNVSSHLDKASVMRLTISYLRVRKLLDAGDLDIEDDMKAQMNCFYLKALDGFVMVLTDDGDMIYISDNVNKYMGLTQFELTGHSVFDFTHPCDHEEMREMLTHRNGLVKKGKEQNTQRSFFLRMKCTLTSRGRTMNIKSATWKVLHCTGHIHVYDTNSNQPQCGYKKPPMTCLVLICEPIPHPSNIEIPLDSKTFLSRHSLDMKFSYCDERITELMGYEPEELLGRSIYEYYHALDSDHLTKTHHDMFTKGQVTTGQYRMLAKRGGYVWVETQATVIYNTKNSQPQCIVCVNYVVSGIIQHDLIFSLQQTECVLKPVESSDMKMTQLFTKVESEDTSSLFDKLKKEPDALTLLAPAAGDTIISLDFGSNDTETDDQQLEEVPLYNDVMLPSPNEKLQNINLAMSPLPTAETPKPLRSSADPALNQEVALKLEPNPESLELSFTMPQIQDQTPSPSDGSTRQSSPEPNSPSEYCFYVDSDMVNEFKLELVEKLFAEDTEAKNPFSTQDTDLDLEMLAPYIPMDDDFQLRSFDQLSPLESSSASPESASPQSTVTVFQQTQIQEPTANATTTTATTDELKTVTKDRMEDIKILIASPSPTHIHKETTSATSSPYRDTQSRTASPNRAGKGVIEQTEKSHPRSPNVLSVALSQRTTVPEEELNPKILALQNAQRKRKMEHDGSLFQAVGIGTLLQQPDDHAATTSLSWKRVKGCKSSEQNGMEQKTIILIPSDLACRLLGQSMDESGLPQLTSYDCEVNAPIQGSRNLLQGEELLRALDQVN

A short description of test [20]: ATG_ERE_CIS: Attagene CIS-FACTORIAL HepG2 Assay for Estrogen Response Element (ERE) (AID 2282940). The conditions noted are these: HepG2 ERE cis-reporter, Attagene RNA transcript; actives raise or lower the signal. The procedure, abridged:
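Human liver cells (HepG2) bearing transiently transfected, promoter-regulated reporter units were exposed 24 h. Reporter mRNA induction was detected by capillary electrophoresis of labelled RT-PCR products and fitted bidirectionally to DMSO.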

Sequence of Heat shock factor protein 1 (Homo sapiens) (Q00613 whole entry, looked up): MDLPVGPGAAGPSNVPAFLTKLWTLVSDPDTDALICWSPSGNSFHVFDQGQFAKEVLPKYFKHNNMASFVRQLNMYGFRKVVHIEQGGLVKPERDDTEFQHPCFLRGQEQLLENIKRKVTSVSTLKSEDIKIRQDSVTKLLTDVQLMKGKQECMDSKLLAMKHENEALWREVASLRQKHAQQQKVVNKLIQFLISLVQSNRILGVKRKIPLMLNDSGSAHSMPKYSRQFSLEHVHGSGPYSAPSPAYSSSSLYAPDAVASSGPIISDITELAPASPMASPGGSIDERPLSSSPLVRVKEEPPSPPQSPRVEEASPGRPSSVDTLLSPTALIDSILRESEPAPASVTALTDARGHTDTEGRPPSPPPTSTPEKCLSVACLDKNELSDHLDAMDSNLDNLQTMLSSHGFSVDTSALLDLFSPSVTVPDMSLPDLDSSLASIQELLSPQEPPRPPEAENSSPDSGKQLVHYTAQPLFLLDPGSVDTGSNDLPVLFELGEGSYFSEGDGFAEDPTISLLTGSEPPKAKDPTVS
Sequence of Hepatocyte nuclear factor 3-beta (Homo sapiens) (Q9Y261 whole entry, looked up): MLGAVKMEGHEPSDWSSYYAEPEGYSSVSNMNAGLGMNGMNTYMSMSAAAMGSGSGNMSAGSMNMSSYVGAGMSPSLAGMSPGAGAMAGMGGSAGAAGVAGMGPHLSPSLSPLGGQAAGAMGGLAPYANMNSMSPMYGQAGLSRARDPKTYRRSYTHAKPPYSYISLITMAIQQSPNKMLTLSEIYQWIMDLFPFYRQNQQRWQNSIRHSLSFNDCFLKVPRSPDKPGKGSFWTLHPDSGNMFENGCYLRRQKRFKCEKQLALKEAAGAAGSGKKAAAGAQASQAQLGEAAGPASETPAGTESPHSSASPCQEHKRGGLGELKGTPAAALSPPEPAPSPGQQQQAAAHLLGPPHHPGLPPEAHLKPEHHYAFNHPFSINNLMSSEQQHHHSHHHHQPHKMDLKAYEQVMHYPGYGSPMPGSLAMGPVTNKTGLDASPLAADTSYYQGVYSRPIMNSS
Sequence of Bile acid receptor (Homo sapiens) (Q96RI1 whole entry, looked up, the tested form may be a part): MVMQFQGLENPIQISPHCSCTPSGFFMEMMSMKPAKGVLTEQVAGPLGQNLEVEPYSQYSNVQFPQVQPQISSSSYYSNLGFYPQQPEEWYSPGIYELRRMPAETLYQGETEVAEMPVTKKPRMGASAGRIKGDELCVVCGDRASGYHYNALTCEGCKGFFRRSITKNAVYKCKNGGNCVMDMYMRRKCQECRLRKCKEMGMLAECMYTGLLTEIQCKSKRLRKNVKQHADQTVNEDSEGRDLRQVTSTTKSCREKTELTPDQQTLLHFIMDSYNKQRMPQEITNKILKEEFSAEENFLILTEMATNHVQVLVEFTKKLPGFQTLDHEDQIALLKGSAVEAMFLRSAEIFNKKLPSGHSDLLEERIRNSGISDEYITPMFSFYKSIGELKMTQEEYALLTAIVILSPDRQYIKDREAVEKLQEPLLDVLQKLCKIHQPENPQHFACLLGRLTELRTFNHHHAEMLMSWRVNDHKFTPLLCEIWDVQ

Turning to `O=C(O)Cc1cc(I)c(Oc2ccc(O)c(I)c2)c(I)c1`, the result in [1], in test [2], in [3], in test [4], in test [5] and in test [6] was inactive. The molecule was called inactive in [7], in test [8], in [9], in [10], in test [11] and in test [12]. Moreover, the molecule was called inactive in [13], in test [14] and in test [17]. Besides, the AC50 (usually the concentration giving half of the maximal activity seen) in test [15] was 170 µM (active) [middle of 4 runs]; in test [16], 80.5 µM (active) [middle of 4 runs].

Regarding `CCCCCCCCCC(=O)O`, the outcome in test [1], in test [2], in test [3], in test [4], in test [5] and in test [6] was inactive. For the same molecule, the result in [18], in test [7], in [8], in test [10], in test [11] and in [12] was inactive. The molecule was classed as inactive in test [13], in [19], in [14], in test [15] and in test [16].

On to `Cc1c2ccccc2c(C)c2c1ccc1ccccc12`, for which the AC50 in test [1] is 8.32 µM (active); in test [4], 33.4 µM (active); in test [20] it was 3.55 µM (active); in [9], 6.62 µM (active); in [12] it was 55.3 µM (active). Further, the result in test [2], in [3], in test [5], in [6], in [7] and in [8] was inactive. In addition, the molecule was classed as inactive in test [10], in [11], in [13], in [19], in test [14] and in test [15]. Moreover, the molecule was classed as inactive in test [16] and in [17].

`CN1C(=O)CC[C@H]1c1cccnc1`: the outcome in test [1], in test [2], in test [3], in test [4], in [5] and in [6] was inactive. Besides, the outcome in [18], in test [7], in [8], in test [11], in test [12] and in test [13] was inactive. Further, the molecule was called inactive in test [14], in test [15], in test [16] and in test [17].
